Among all 360,000 compounds or so, about 7,300 (2%) were called active. The full list was thinned out, with actives kept by preference. Values without a mark were called inactive. No stated cut-off is given here; in the data, active means inhibition above about 50%; inactive means the rest.
Assay: blockers of TWEAK-induced Fn14 reporter activity – luciferase reporter cells, uHTS, primary screen (AID 1159606)
Conditions: TWEAK-stimulated Fn14 reporter cells, luciferase luminescence, 8 h; at 10 µM; stronger effect = higher value

| Structure (SMILES) | inhibition |
| --- | --- |
| O=C1NC(=O)C(C/C=C/c2ccccc2)C(=O)N1 | 0.48% |
| COCc1cc(OC(=O)N(C)C)nc(-c2ccc(C)c(Cl)c2)n1 | 6.49% |
| C[C@]12CC[C@H](O)CC1=C([N+](=O)[O-])CC1C2CC[C@@]2(C)C1CC[C@@H]2O (stereo not given in full) | 1.49% |
| CC1C(=O)OC2CCN3CC=C(COC(=O)C(C)(O)C1(C)O)C23 (stereo not given) | -18.7% |
| COc1cccc(-c2nc3ccc(N4CCN(C)CC4)cc3[nH]2)c1 | -27.5% |
| COc1ccc2c(c1)NP(=S)(c1ccccc1)N2 (stereo not given) | -0.5% |
| CCOC(=O)[C@]12Cc3ccccc3[C@H]1N(C1CCCCC1)C(=O)c1cc(OC)ccc12 | 42.5% |
| C[C@]12CCC3C(CC[C@H]4[C@H](O)[C@H](O)CC[C@]34C)C1CCC2=O (stereo not given in full) | 96.5% (active) |
| COC(=O)C1=C(c2ccc(F)cc2F)C[C@@H]2CC[C@H]1N2C(=O)NC1CC1 | 10.7% |
| CNC(=O)O/N=C(\N)Cc1csc2ccccc12 | 16.5% |
| CCOC(=O)[C@]12Cc3cc(OC)ccc3[C@H]1N(C(C)C)C(=O)c1ccccc12 | 25.1% |
| CN(C)C(=O)NC(O)C(Cl)(Cl)Cl (stereo not given) | 5.54% |
| COc1ccccc1OC(=O)c1ccc(C)c(S(=O)(=O)N2CCOCC2)c1 | 5.54% |
| CSc1nc2ccc(C)cc2c(=O)n1-c1cccnc1 | 0.75% |
| C[C@]12CCC3C(CC[C@H]4[C@H](O)[C@H](O)CC[C@]34C)C1CC[C@@H]2O (stereo not given in full) | -13.2% |
| CN1CCN(Cc2ccccc2C(F)(F)F)CC1 | 0.88% |
| CN(C)C(=O)Oc1cc(=O)n2c3c(cccc13)CCC2 | 30.3% |
| CCC(=O)OC(Cc1ccccc1)(c1ccccc1)C(C)CN(C)C (stereo not given) | 3.52% |
| CCOP(=O)(OCC)C(O)c1ccc(OC)cc1OC (stereo not given) | 3.38% |
| Cc1ccc(N(C)C(=O)Oc2cccc3ccc(C)nc23)cc1 | -2.35% |
| O=C(NCC1=C(c2ccc3ccccc3c2)C[C@@H]2CC[C@H]1N2Cc1ccco1)c1cccs1 | -11.2% |
| CCOC(=O)C1=C(C)OC(N)=C(C(=O)OC)C12C(=O)Nc1ccc(Br)cc12 (stereo not given) | -9.87% |
| CCCCCCCCCCCCn1ccc(=N)cc1 | 74% (active) |
| CC(=NCc1ccc2c(c1)OCO2)c1c(O)[nH]c(=O)[nH]c1=O | -1.24% |
| Nc1ccc(Cc2ccc(N)c(Cl)c2)cc1Cl | 7.24% |

| Structure (SMILES) | inhibition |
| --- | --- |
| Cc1cc(C(=O)OCC(=O)Nc2c(F)cccc2F)c(C)n1C1CC1 | 4.53% |
| COc1ccccc1N1CCN(C(CNC(=O)Oc2ccccc2)c2cccnc2)CC1 (stereo not given) | 3.6% |
| O=Cc1cn(Cc2ccc(F)cc2Cl)c2ccccc12 | 56.5% (active) |
| CCCn1c(C(=O)c2ccccc2OC)nc2ccccc21 | -3.91% |
| O=c1[nH]c(=O)n(-c2ccc(F)cc2)c(O)c1C=NCCN1CCCCC1 | 6.59% |
| COC(=O)C1=C(c2ccc3ccccc3c2)C[C@@H]2CC[C@H]1N2C(=O)NCCO | 6.86% |
| CC12CCC(O)CC1CCC1C2CCC2(C)C(C(=O)CC(O)C(F)(F)F)CCC12 (stereo not given) | -91.4% |
| C[C@]12CC[C@H](O)C[C@H]1CC[C@@H]1C2CC[C@]2(C)[C@@H](C3=CC(=O)OC3)[C@@H](O)C[C@]12O (stereo not given in full) | 56.4% (active) |
| COC(=O)C1=C(c2ccc(OCc3ccccc3)cc2)C[C@@H]2CC[C@H]1N2C(=O)NCc1cccc(F)c1 | 37.4% |
| N#CC1=C(N)Oc2c(c(=O)oc3ccccc23)C1c1ccccc1OC(=O)c1cccs1 (stereo not given) | 51.3% (active) |
| CCC(C)(O)C(=O)OC1C(=O)OC2CC3C(C)=CC(=O)C(O)C3(C)C3C4(O)OCC23C1C(C)C4O (stereo not given) | 99.5% (active) |
| CN(C)c1ccc(/C=C2\CC3C4CC=C5CC(O)CCC5(C)C4CCC3(C)C2=O)cc1 (stereo not given) | -57.2% |
| c1cc2c(cc1[C@H]1OC[C@H]3[C@@H]1CO[C@@H]3c1ccc3c(c1)OCO3)OCO2 | -20.1% |
| Cc1cc2ccccn2c1C(C[N+](=O)[O-])c1c(F)cccc1Cl (stereo not given) | 102% (active) |
| Cc1ccc(P(=S)(c2ccc(C)o2)N2CCOCC2)o1 | 73.2% (active) |
| Cc1cccc(-n2c(O)c(C=NC34CN5CN(CN(C5)C3)C4)c(=O)[nH]c2=O)c1 | -1.26% |
| Cc1cccc(-n2c(C)nc3cc(C(=O)N4CCC5(CC4)OCCO5)ccc32)c1 | -8.93% |
| CCOc1ccc(C2SCC(=O)Nc3c2c(C)nn3C2CCOC(C)(C)C2)cc1 (stereo not given) | 7.72% |
| O=C1NC(=O)C(CCOc2ccccc2)(CCc2ccccc2)C(=O)N1 | -21.8% |
| COc1ccccc1C1=NCc2nnc(CSC)n2-c2ccc(Cl)cc21 | 12.6% |
| O=C1NC(=O)N(CCc2ccc(F)cc2)C(=O)/C1=C/C=C/c1ccccc1 | 79.4% (active) |
| CC[N+]1(C)CCCC(OC(=O)C(O)(c2ccccc2)c2ccccc2)C1 (stereo not given) | -7.55% |
| COC1=CC=C2[C@H]3Cc4ccc(OC)c5c4[C@@]2(CCN3C)C1O5 (stereo not given in full) | -16% |
| COC1C(O)C(C)OC(OC2CCC3(C=O)C(CCC4C3CCC3(C)C(C5=CC(=O)OC5)CCC43O)C2)C1O (stereo not given) | 80.6% (active) |
| C[C@H]1CN([C@@H](C)CO)C(=O)CCCn2nncc2CO[C@H]1CN(C)C(=O)Oc1cccc2ccccc12 | 9.18% |

| Structure (SMILES) | inhibition |
| --- | --- |
| CC(=O)OC1C2(CC3N4C(=O)C5(CO)SSC4(CC31O)C(=O)N5C)OC(C)C(C)(C)C2=O (stereo not given) | 107% (active) |
| CCNc1nc2[nH]c(=O)c3c(c2s1)OC(N)=C(C#N)C3c1cccs1 (stereo not given) | 19.6% |
| Cc1ncoc1C(=O)NCC1=C(c2cccc3ccccc23)C[C@@H]2CC[C@H]1N2Cc1ccco1 | -0.7% |
| O=C(NC1CCCCC1)N1Cc2cc(N3CCCCC3)ccc2-n2nncc2C1 | -46.7% |
| CC(=O)c1ccc(OC(NC(=O)Cc2ccccc2)C(Cl)(Cl)Cl)cc1 (stereo not given) | -4.23% |
| Cc1cc(N2C(=O)C3CCCN3C2c2ccc(Cl)c(Cl)c2)no1 (stereo not given) | -3.31% |
| CCN(CC)C(=O)Oc1ccc(NC(=O)N2CCOCC2)cc1 | 12.2% |
| O=c1[nH]c2ccccc2n1C1CCN(C(c2ccnc3ccccc23)c2nnnn2Cc2ccccc2)CC1 (stereo not given) | 27.5% |
| Fc1cccc(F)c1CN1CCN(Cc2c(F)cccc2F)CC1 | 92.7% (active) |
| OC1/C(=C/c2ccc(C(F)(F)F)cc2)N2CCC1CC2 (stereo not given) | -3% |
| NC(=O)Nc1cccc(C(F)(F)F)c1 | -2.53% |
| Cc1cccc(NC(=O)N2CC3CC(C2)c2cccc(=O)n2C3)c1 (stereo not given) | 3.66% |
| CCN1CC2C3CCC(C)(O3)C2C1 (stereo not given) | 2.33% |
| C/C(=N/O)c1ccc2ccc3ccccc3c2c1 | 2.22% |
| CC(C)c1ccc(O)c(CN2CCN(c3ccccc3)CC2)c1 | 4.05% |
| CCN(N=Nc1nonc1OC)c1nonc1OC | -11.1% |
| CCC/C(=N\O)c1c[nH]c2ccccc12 | -11.5% |
| CC(=CCOc1ccc2ccc(=O)oc2c1)C1=CC(=O)C(C)(C)O1 | 70.4% (active) |
| CCN1CCN(c2nc3c(c(=O)[nH]2)CCC3)CC1 | 14.3% |
| CN1CCN(/N=C/c2c[nH]c3ccccc23)CC1 | 4.46% |
| CN(C)CC1Oc2ccccc2OC1(O)c1ccccc1 (stereo not given) | 79.6% (active) |
| COc1ccc(C2C=C(C)Oc3c2c(=O)oc2ccccc32)cc1OC (stereo not given) | 1.69% |
| COC(=O)CN(CCCl)P1(=O)OCCCN1CCCl (stereo not given) | -6.99% |
| Cc1ccc2c(c1)=C/C(=C\c1c(O)[nH]c(=O)[nH]c1=O)C(=O)N=2 | -3.63% |
| COc1ccc2[nH]c3c(c2c1)CCN[C@H]3C | 75.7% (active) |

From PubChem BioAssay AID1159606 (Sanford-Burnham Center for Chemical Genomics, 2016)
